In ChEMBL document CHEMBL3988442, “University of Dundee, Small-Polar-MMV Screening Library” (2021):
Among all 48,000 compounds or so, about 13,000 (27%) showed an effect of 50% or more. Some of the results follow.

system: Wolbachia pipientis; experiment: Anti-Wolbachia Cell-Based Screen; type: functional; design: scale not given: in the data most compounds retested in dose-response had high values; details: 5 µM

Compound	Percent Effect [%]
CCC(=O)N1CCN(C(=O)NC2CCc3ccccc3C2)CC1 (stereo not drawn)	-5.895
COc1ccccc1OCCCc1cc(C#N)ccn1	-8.074
c1coc(-c2noc(CN3CCC(c4ccn[nH]4)CC3)n2)c1	3.524
CC(=O)N1CCN(c2nc3c(cnn3C(C)(C)C)c(=O)[nH]2)CC1	-9.111
Cc1n[nH]c(SCC(=O)N2C[C@H]3CC[C@@H]2CN(c2ncccn2)C3)n1	-6.945
O=C(NCc1ccc(OCC2CC2)nc1)Nc1c(F)cccc1F	-3.933
CC[C@@H](c1ccccc1)n1c(C2CC2)n[nH]c1=O	115.6
Cc1csc(N2CCN(CC(=O)Nc3c(C)n[nH]c3C)CC2C)n1 (stereo not drawn)	7.256
COc1ccc2c(c1)OCC(Cc1ccc(CN)cn1)C2 (stereo not drawn)	-20.89
CCn1c(CN2CCCC2)nnc1C1CCN(Cc2ccc(C)o2)CC1	10.89
Cc1c(-c2ccccc2)ncn1CC(c1cccnc1)N1CCOCC1 (stereo not drawn)	2.3
O=C1CC(c2ccc(C(=O)O)cc2)c2ncn(-c3cccc(F)c3)c2N1 (stereo not drawn)	4.592
CN1CCN(C(=O)CC2CCN(CCc3ccccn3)CC2)CC1	-2.122
Cc1ncc(C(=O)N2CCC(N3C[C@@H](C)O[C@@H](C)C3)CC2)c(=O)[nH]1	-16.5
Cc1ccc(CN2CCc3ncnc(-c4ccoc4)c3CC2)o1.O=C(O)C(F)(F)F	105.9
Cc1ccccc1CSc1ncccc1C(=O)N(C)C	111
COc1ccc(-c2noc([C@@H]3C[C@H](NC(=O)NC(C)C)CN3C)n2)cc1	2.003
CC(NS(=O)(=O)CC1(C#N)CCCC1)c1cccc(-n2cccn2)c1 (stereo not drawn)	-9.973
COCc1cc(C[C@@H]2CC[C@H](O)[C@@H](CN(CC(C)C)CC(C)C)O2)no1	-3.447
CCOc1cc2c(cc1CN1CCC3(CCCNC3=O)C1)CCC2 (stereo not drawn)	106.5
CCCNC(=O)CC1OCCc2ccsc21 (stereo not drawn)	-18.02
CCc1nc(CN2CCc3c(ncn3C3CC3)C2)cs1	49.69
COc1ccc(C(=O)N2C[C@@H](CN3CCCC3)[C@@H](CO)C2)c(C)c1	5.26
Cc1nsc(NCCNS(=O)(=O)c2ccccc2)n1	-9.26
NC(=O)C1=NC2=NS(=O)(=O)c3ccccc3N2N1Cc1ccc(Br)cc1	9.157
COC1COC2(CCN(Cc3ccccc3Cl)CC2)C1.O=C(O)C(F)(F)F (stereo not drawn)	-10.24

Compound	Percent Effect [%]
CCCc1nncn1-c1cc(OC)ccc1OC	-4.578
COCC[C@]1(O)CCN(C(=O)c2cnn(C)c2)C[C@H]1C	-13.07
Cc1cnn(CC2CN(Cc3nc(N)c4ccccc4n3)CCO2)c1 (stereo not drawn)	9.564
Cc1nn2cccnc2c1C(=O)NCc1ccccc1OC1CCC1	-16.31
Cc1nn(C)c(N(C)C)c1CNCc1cccnc1	7.028
CSc1nccc(NCC2CNCCOC2)n1 (stereo not drawn)	0.1221
CC1CCN(S(=O)(=O)NCC2CCOc3ccccc3C2)CC1 (stereo not drawn)	-7.362
CCOc1nc2cnccc2n(CC(=O)Nc2ccccc2OC)c1=O	90.9
CN(C)S(=O)(=O)c1ccc(CN2CCCC2c2cccs2)o1 (stereo not drawn)	169.9
O=C(O)CSc1nccc(-c2ccc3c(c2)OCO3)n1	78.66
CCS(=O)(=O)N1CCCC2(COCCN(c3nncs3)C2)C1 (stereo not drawn)	-5.345
COc1cccc(-c2noc(-c3ccc(NCCCO)nc3)n2)c1OC	11.35
O=C(CO)N1CCN(C(=O)c2coc3ccccc23)CC1	-5.618
CC(C)CN1CC(O)CN(C(=O)c2cccc(C(F)(F)F)c2)CC1=O (stereo not drawn)	93.47
COc1cnc(N2C[C@@H](CN3CCOCC3)C[C@H](CO)C2)nc1	15.13
Cc1cccc(-c2nc(CNC3CCc4ncnn4C3)no2)c1 (stereo not drawn)	121.2
O=S1(=O)COCCN1Cc1ccc(F)cc1Cl	116.6
COc1cccc(CCC2CCCN(C(=O)C3=NN(C)C(=O)CC3)C2)c1 (stereo not drawn)	3.443
O=C(c1ccc2c(c1)CCC2)N1CCN(c2ccc(Cl)cn2)CC1	-15.66
CCCN(C)C(=O)Nc1ccc(C(=O)NCCC(=O)OC)cc1	0.9295
CCN1N=C(C(=O)N2CCCC(c3nc(C)c(C)s3)C2)CCC1=O (stereo not drawn)	92.25
CC(C)c1nccn1-c1cccc(C2CCCN2S(=O)(=O)N(C)C)n1 (stereo not drawn)	-5.176
CC(=O)N(C)Cc1ncn2c1CN(C(=O)CC1CC1)CCC2	104.9
CCC1CN(Cc2nc(C(C)C)no2)CCC(=O)N1Cc1ccccc1 (stereo not drawn)	11.67
Cc1cc(C)c(CNC(=O)N2CCN(c3ncccn3)CC2)c(=O)[nH]1	-5.06
CCCc1n[nH]c(=O)n1Cc1ccccc1F	-4.193

Compound	Percent Effect [%]
Cc1cc(NC(=O)N2CCC[C@@H]2CO)nn1-c1cccc(Cl)c1	-10.34
O=C1[C@@H]2CN(Cc3cc4ccccc4o3)C[C@]2(C(=O)O)CN1CC1CC1	-11.55
CN1CCN(C(=O)C2(NC(N)=O)CCCCC2)Cc2ccccc21	-12.44
CN(C)CCN1CCO[C@H]2CN(Cc3cnn(C)c3)C[C@H]21.O=C(O)C(F)(F)F.O=C(O)C(F)(F)F.O=C(O)C(F)(F)F	2.67
Cc1nnc(N2C[C@@H](OCCCn3cccn3)[C@H]3OCCC[C@H]32)s1.O=C(O)C(F)(F)F.O=C(O)C(F)(F)F	12.15
CCc1ccc(CN2C[C@@H]3COC[C@H](NS(C)(=O)=O)[C@@H]3C2)o1.O=C(O)C(F)(F)F	136.7
CC(C)NC(=O)C1CN(C(=O)N(C)C)CC12CCOCC2 (stereo not drawn)	94.32
CN(C)C(=O)N1C[C@@H]2COC[C@]2(c2nnc(C3CC3)o2)C1	1.303
Cc1nc(C)n(CC2CCCN2c2ncnc3sc(C)c(C)c23)n1 (stereo not drawn)	109.1
O=C1CSc2ccccc2N1Cc1noc(C2CCCO2)n1 (stereo not drawn)	108.8
CC(=O)NCC(=O)NCC1(O)CCN(c2cnccn2)C1 (stereo not drawn)	78.54
COc1ccc(C2=CCN(C(=O)C3CCN(C)C(=O)C3)CC2)cc1 (stereo not drawn)	-8.99
CNC1CCCN(Cc2noc(C3CC3)n2)C1.Cl (stereo not drawn)	-6.036
Cl.Cl.O=C(CN1CCN(CC(O)C2CC2)CC1)NCc1ccc(F)cc1 (stereo not drawn)	3.1
COc1cccc(CN2CC3(CCNCC3)CCC2=O)c1OC	-5.805
CCc1noc(CNc2cc(F)ccc2OCC2CCCO2)n1 (stereo not drawn)	-4.375
CN(CC1CC1)C(=O)CN1CCCC1c1cnn(C)c1 (stereo not drawn)	-56.85
Cc1nccc(N(C)Cc2ncc(-c3ccccc3C(=O)O)s2)n1	127.4
COc1cccc(CC(=O)N2CCN(C)c3ncccc3C2)c1.O=C(O)C(F)(F)F	-8.872
CCSCCNC(=O)c1ccc(S(=O)(=O)N2C[C@@H]3C[C@H]2CN3)cc1	-8.721
CS(=O)(=O)CCCOc1cccc(-n2cccn2)c1	-22.07
CNc1nc(C)c(C(=O)N2CCCCC2CCc2ccccc2)s1 (stereo not drawn)	-0.1409
O=C(NC[C@H]1CCCC[C@H]1O)c1ccc2nc(-c3ccco3)[nH]c2c1	114.7
CC(C)N1[C@H](CN2CCCC2)C[C@@H]2CN(Cc3ccoc3)CC[C@@H]21.O=C(O)C(F)(F)F.O=C(O)C(F)(F)F.O=C(O)C(F)(F)F	-12.2
CN1CCc2[nH]nc(C(=O)N3CCCC4(CC3)CNC(=O)O4)c2C1 (stereo not drawn)	1.077
CC(C)COCC(C)NC(=O)NCc1cccc(-n2cncn2)c1 (stereo not drawn)	11.71

Compound	Percent Effect [%]
COc1cccc(OCCNCc2ccccc2)c1.O=C(O)C(=O)O	105.9
CC(=O)CC(C)(C)NC(=O)CCN(C)Cc1ccc(Cl)s1	13.53
Cn1cc(CNCCc2cccnc2)c(-c2cccnc2)n1	4.12
Cc1cccc(CN2C[C@@H]3COC[C@]3(CNC(=O)C3CC3)C2)c1.O=C(O)C(F)(F)F	102.9
CCN(Cc1nc2c(cnn2C)c(=O)[nH]1)c1ccccc1C	-6.85
Fc1cnc(N2CCC3(COCc4cnc(NCC5CC5)nc43)C2)nc1 (stereo not drawn)	3.153
COc1ccccc1N1CCC(CNS(=O)(=O)c2cccc(C#N)c2)C1 (stereo not drawn)	87.58
CC1CN(C)c2ccccc2CN1C(=O)c1ccncc1F (stereo not drawn)	-16.77
COCCN1CCN(CCCS(=O)(=O)c2ccccc2)CC1C (stereo not drawn)	8.957
Cc1ccc(C(=O)NCCCNS(C)(=O)=O)cc1C	117.8
CN(C)Cc1nnc(C(=O)N(C)Cc2ccc(C(F)(F)F)cc2)o1	-9.605
CCN1CC(=O)NCC12CCN(C(=O)c1ccco1)C2.O=C(O)C(F)(F)F (stereo not drawn)	-12.24
CC(=O)N(C)c1nc(CN2CCCCC2Cn2cncn2)cs1 (stereo not drawn)	-7.447
CC(C)c1nn(C)c(N(C)C)c1CNC(C)c1ccccc1F (stereo not drawn)	86.76
OC1(CN2CCC(Cc3ncccn3)CC2)CCCCC1	116.2
c1ccc2c(c1)CN(c1ncnc3sc4c(c13)CCNC4)CCO2	-13.02
Cc1ccc(-n2nnnc2SCN2CCCCC2=O)cc1C	-13.91
COCC(C)NC(=O)c1nnn(-c2ccc(F)cc2)n1 (stereo not drawn)	-1.834
CC(=O)N1CCC(Cc2cnc(-c3c(C)nn(C)c3C)cn2)CC1	190.1
Cc1cc(C(=O)NCc2cc(C)oc2C)no1	107.3
Cc1ccc2cc(C3(O)CCN(C(=O)CSC(C)C)CC3)ccc2n1	8.492
CCn1ccnc1C1CCN(Cc2c(F)cccc2F)CC1	1.845
CNS(=O)(=O)c1ccc(CN2CCCC2c2ccc(F)cc2)cc1 (stereo not drawn)	-2.722
CCN(Cc1ccoc1)C(C(N)=O)c1ccc(Br)cc1 (stereo not drawn)	13.69
Cc1cc(=O)[nH]c(NCCNC(=O)C(c2ccc(F)cc2)N(C)C)n1 (stereo not drawn)	1.725
